Experimental data from ChEMBL document CHEMBL3433997, “St. Jude Leishmania screening dataset” (2016).

Columns and labels:
Type in all cases: functional
[1] = biological target: Solute carrier family 2, facilitated glucose transporter member 1 (Homo sapiens) (UniProt P11166); test: ST_JUDE_LEISH: Cytotoxicity at 2uM final concentration against transgenic Leishmania Mexicana promastigotes LmGLUT1 that are glucose transport deficient and complemented with the human glucose transporter GLUT1. Activity is measured by DNA content using SYBR green in vitro
Sequence of Solute carrier family 2, facilitated glucose transporter member 1 (Homo sapiens) (P11166 whole entry): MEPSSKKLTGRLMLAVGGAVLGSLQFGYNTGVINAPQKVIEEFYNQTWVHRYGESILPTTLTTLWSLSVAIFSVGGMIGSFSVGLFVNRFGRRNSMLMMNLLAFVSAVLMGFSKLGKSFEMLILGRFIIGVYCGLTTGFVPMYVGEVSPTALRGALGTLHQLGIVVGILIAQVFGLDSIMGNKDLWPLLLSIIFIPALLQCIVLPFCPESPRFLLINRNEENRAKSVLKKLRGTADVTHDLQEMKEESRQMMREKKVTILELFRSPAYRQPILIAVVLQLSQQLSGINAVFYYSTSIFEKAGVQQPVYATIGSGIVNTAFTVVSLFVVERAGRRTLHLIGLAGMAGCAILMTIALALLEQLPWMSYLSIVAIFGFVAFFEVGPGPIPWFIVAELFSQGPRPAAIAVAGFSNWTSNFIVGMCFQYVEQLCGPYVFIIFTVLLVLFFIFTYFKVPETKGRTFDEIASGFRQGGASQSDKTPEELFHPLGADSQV

[2] = biological target: Hexose transporter 1 (Plasmodium falciparum) (UniProt O97467); test: ST_JUDE_LEISH: Cytotoxicity at 2uM final concentration against transgenic Leishmania Mexicana promastigotes LmPfHT that are glucose transport deficient and complemented with the Plasmodium falciparum hexose transporter. Activity is measured by DNA content using SYBR green in vitro
[3] = biological target: Glucose transporter (Leishmania mexicana) (UniProt O61059); test: ST_JUDE_LEISH: Cytotoxicity at 2uM final concentration against transgenic Leishmania Mexicana promastigotes LmGT2 that are glucose transport deficient and complemented with the L. Mexicana glucose transporter 2. Activity is measured by DNA content using SYBR green in vitro

Row | Structure (SMILES) | inhibition [1] | inhibition [2] | inhibition [3]
1 | COc1ccc(CN(C)CCCc2ccc(NC(=O)c3cccc4c(=O)c5cccc(F)c5[nH]c34)cc2)cc1OC | 14.2% | 9.74% | 10.1%
2 | COc1cccc2cc(C(=O)N[C@@H](CC(C)C)C(=O)N[C@H](C=NN(C)C(=O)OC(C)(C)C)Cc3ccccc3)oc12 | 5.65% | 7.62% | 5.03%
3 | O=C(Nc1ccc2c(c1)CCC2)c1ccc(N2CCN(c3ccncc3)CC2)cn1 | 11.7% | 12.8% | 14.7%
4 | COc1cc(CNCCCNc2nc(=O)c3sccc3[nH]2)c2[nH]cc(Cl)c2c1 | 92.7% | 96.7% | 87.6%
5 | O=C(N[C@@H](Cc1ccccc1)C(=O)NC1CCCc2ccccc21)c1ccc(O)c(-c2ccc(Cl)c(Cl)c2)c1 (some centres not stated) | 0.59% | 0.41% | -0.1%
6 | CC(C)(CNC(=O)/C=C/c1ccc(C(F)(F)F)cc1)CNc1cc(=O)c2ccccc2[nH]1 | 1.07% | -1.76% | 1.66%
7 | CCC1CN(CCCn2c3ccccc3c3ccccc32)C(CC)CN1 (configuration not stated) | -0.46% | -0.59% | -0.18%
8 | O=C(Nc1ccc(Oc2ccccc2)cc1)N1CCC(CCN2CCC(c3c[nH]c4ccccc34)CC2)CC1 | 4.42% | 2.98% | 5.21%
9 | O=C(NCCCc1ccccc1)c1csc(C2CCCN(C(=O)c3ccc(O)c(-c4cccc5ccccc45)c3)C2)n1 (configuration not stated) | 0.14% | -0.18% | -0.59%
10 | COc1cc(Nc2nccc(N3CCC(NC(=O)C4COc5ccccc5O4)C3)n2)cc(OC)c1OC (configuration not stated) | 2.77% | 1.3% | 2.12%
11 | Nc1c2c(nc3ccc(NC(=O)CCCCCCc4ccccc4)cc13)CCCC2 | -2.4% | -2.24% | -3.57%
12 | COc1cccc(NC(=O)CSc2nc(-c3ccccc3Cl)ns2)c1 | 5.33% | 4.86% | 6.13%
13 | O=C(Nc1cc(=O)[nH]c2nc(-c3ccccc3)nn12)C1CCCCC1 | 2.3% | 2.44% | 3.26%
14 | COc1ccc(NC(=O)CCNc2cc(C)nc(Nc3ccccc3)n2)cc1 | 5.84% | 5.64% | 5.8%
15 | C/C(=C\C(=O)NC1CC1)c1ccccc1OCc1ccccc1 | 0.29% | -2.11% | 3.94%
16 | CCCCCCOc1ccccc1C(=O)NCCOc1ccc(Cl)cc1 | 3.58% | -1.45% | -1.97%
17 | O=C(C1CCCCC1)N1CCOC(CCN2CCC(c3ccccc3)CC2)(c2ccc(Cl)c(Cl)c2)C1 (configuration not stated) | 15.2% | 16.1% | 13.5%
18 | CCN(CC)/C(=N/C(=N)Nc1ccc(C)cc1)NCCCCCCN/C(=N\C(=N)Nc1ccc(C)cc1)N(CC)CC | 7.79% | 5.77% | 5.53%
19 | Cc1nc(N)nc(N)c1OCCCCCCOc1ccccc1 | 2.38% | 4.83% | -0.89%
20 | O=C(/C=C/c1ccc(C(F)(F)F)cc1)NCCCCCN1CCN(C(=O)Nc2ccc(Cl)cc2)CC1 | 2.27% | 3.09% | 1.84%
21 | COc1ccc2[nH]ccc(=NN=Cc3ccccc3Cl)c2c1 | 7.36% | 12.6% | 2.03%
22 | Cc1cccc(-c2ccc(CNC3CCN(CC4Cn5c(=O)ccc6ccc(F)c4c65)CC3)cn2)c1 (configuration not stated) | 6.75% | 7.42% | 1.89%
23 | COc1ccc(CNC2Cc3ccccc3C2)cc1-c1ccc(S(=O)(=O)NCCN2CCCC2)s1 | 17.7% | 15.5% | 7.58%
24 | CS(=O)(=O)Nc1ccc2c(C3CCN(CCC4CCN(C(=O)/C=C/c5ccc(Cl)c(Cl)c5)CC4)CC3)c[nH]c2c1 | 4.12% | 3.65% | 4.12%
25 | COc1ccc(-c2cccc(NC(=O)c3cccc(Cl)c3)c2)cc1CN1CCNCC1 | 2.8% | 2.6% | -0.77%

Row | Structure (SMILES) | inhibition [1] | inhibition [2] | inhibition [3]
26 | O=C(Nc1ccc(Cn2ncc(N3CCCNCC3)c(Cl)c2=O)cc1)Nc1cc(F)cc(C(F)(F)F)c1 | 2.7% | 3.7% | 0.99%
27 | c1cncc(-c2cc(N3CCc4ccccc4C3)nc(-c3ccncc3)n2)c1 | 8.78% | 7.89% | 4.28%
28 | O=[N+]([O-])c1ccc(CNCCCCCCNCc2ccc([N+](=O)[O-])c3ccccc23)c2ccccc12 | 2.24% | 0.87% | 7.99%
29 | CN(CCCNC(=S)NC12CC3CC(CC(C3)C1)C2)CCCNc1ccnc2cc(Cl)ccc12 | -1.07% | 0.09% | 1.25%
30 | CC(C)(C)CCN1CCC(CNC(=O)c2cc(-c3cccc(Cl)c3)cs2)C1 (configuration not stated) | 0.6% | -0.8% | -1.21%
31 | Oc1c(Cl)cc(-c2ccccc2)cc1CNC1CCCCC1 | 2.63% | 1.84% | 0.52%
32 | CN1CCCN(c2ccnc3cc4c(cc23)N(C(=O)c2ccc(Cl)cc2)CC4)CC1 | 13.4% | 12.5% | 16.1%
33 | O=S(=O)(c1cccc2cccnc12)N1CCN(C2CCCCC2)CC1 | 8.16% | 8.51% | 7.83%
34 | O=C(Nc1cccc(OC2CCN(Cc3ccc(F)cc3)CC2)c1)c1ccc(C(F)(F)F)cc1 | 0.28% | 0.67% | 0.79%
35 | CCOc1ccc(-c2nonc2NC(=O)c2ccc(Cl)cc2)cc1OCC | 4.45% | 4.43% | 4.61%
36 | CCN(CC)CCCC(C)Nc1c2ccccc2nc2c1ccc1ccccc12 (configuration not stated) | 7.99% | 3.26% | 7.76%
37 | O=C(/C=C/c1ccc(Cl)c(Cl)c1)NCCCCCCN1CCN(C(=O)Nc2ccc(C(F)(F)F)cc2)CC1 | 2.86% | 3.11% | 3.19%
38 | OC(CNCc1ccccc1Oc1ccccc1)c1cccc(C(F)(F)F)c1 (configuration not stated) | 3.95% | 2.2% | 0.07%
39 | COc1cc2c(cc1S(=O)(=O)c1ccc(OCc3ccc(Cl)cc3)cc1)CCN(Cc1ccc(NC(C)=O)s1)CC2 | 4.82% | 4.31% | -0.61%
40 | Cc1cc(N[C@@H](CC(C)C)C(=O)NCCOc2ccccc2)nc(Nc2ccccc2)n1 | 6.84% | 2.42% | 1.29%
41 | O=C(Nc1ccc(CC(=O)N2CCc3cc(Cl)c(N4CCN(C/C=C/c5ccccc5)CC4)cc32)cc1)Nc1cccc([N+](=O)[O-])c1 | 1.73% | 1.25% | 1.93%
42 | Nc1ncnc2cc(-c3cccc(NC(=O)Nc4ccccc4)c3)sc12 | 3.48% | 2.18% | -1.3%
43 | Cc1cc(C2NC(=O)c3ccccc3N2)c(C)n1-c1ccc2c(c1)OCO2 (configuration not stated) | 4.98% | 3.59% | 4.51%
44 | Cc1cccc2nc(-c3ccc(-c4cccc(CNCCc5ccncc5)c4)cc3)[nH]c12 | 5.55% | 3.23% | 0.92%
45 | CC1(C)CC(=O)c2c(O)cc(OCc3ccncc3)cc2O1 | 2.92% | 0.56% | 0.66%
46 | N#Cc1ccc(-c2nc(CO)c(C(=O)NCCCCN3CCC(c4ccc5c(c4OCC(N)=O)CCCC5)CC3)s2)cc1 | 1.02% | -1.06% | 1.74%
47 | COc1ccc(NC(=O)NC2CCN(c3ccnc4ccccc34)C2)cc1 (configuration not stated) | 0.52% | 0.7% | 2.29%
48 | O=C(NCc1cccc2ccccc12)C1CCCN(C(=O)c2ccc(O)c(-c3ccc(Cl)c(Cl)c3)c2)C1 (configuration not stated) | 1.68% | 1.11% | 1.88%
49 | CCCNCc1ccc(-c2ccc(CN(Cc3ccc4c(c3)OCO4)C(=O)[C@H]3CCCO3)cc2)nc1 | 13.6% | 10.6% | 8.76%
